Compounds without any hit were thinned out: in the full panel of roughly 83,000, 20% have a hit.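 Note: values are percent growth. 100 is the growth of untreated cells, values between 100 and 0 indicate rising inhibition; between -100 and 0 indicates cell death.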 Unmarked numbers belong to inactive results. Active and inactive are the calls of the source. Rule for the calls: active = growth percent below 10; inactive = the rest.

The first assay deals with T-47D breast. Description: NCI-60 one-dose screen, 48 h (100 = growth as untreated, 0 = no growth, -100 = all killed). Particulars: 10 µM unless noted.
In the case of `O=C1N/C(=N/N=C(c2ccccc2)c2ccccc2)S/C1=C\c1ccc(Br)cc1`, the growth is 84.7%.

Take `N#CC1=C(N)Oc2c(ccc3ccccc23)C1c1cc2ccccc2n2nnnc12` (stereo not given): the growth was 25%.

For the molecule `O=C(NCCN1CCOCC1)c1cncnc1Nc1ccc2c(ccn2Cc2ccccn2)c1`, the growth was 98.3%.

Take `CN1CCN(Cc2ccc(NC(=O)c3cncc(C#Cc4cnc(N)c5ncccc45)c3)cc2Cl)CC1`: the growth was 121%.

With `CC1(C)CC(=O)C2=C(C1)OC(C(=O)c1ccccc1)C2c1cccc(Oc2ccccc2)c1` (stereo not given), the growth was 5.71% (active).

Consider `Cc1ccc2c(c1)CC(O)CC1C(=O)N(CCO)CC(=O)N21` (stereo not given), for which the growth was 93.1%.

For `O=S(=O)(c1ccc(NCSc2nc3ccccc3s2)cc1)c1ccc(NCSc2nc3ccccc3s2)cc1`, the growth is 63.9%.

With `Cc1ccc(C(F)(F)F)cc1N1CCN(C(=O)[C@H]2C[C@H]2c2ccc(C(F)(F)F)nc2)CC1`, the growth is 68.4%.

Regarding `CNC(=O)c1cc(Oc2ccc3nc(NC(=O)Nc4ccc(F)cc4F)sc3c2)ccn1`, the growth was 56.5%.

In the case of `CSc1nn2c(-c3cc4cc(Br)ccc4oc3=O)ccnc2c1C#N`, the growth was 99.7%.

For the molecule `CCCCCC(C)(O)C(C(=O)O)c1ccccc1` (stereo not given), the growth was 106%.

As to `O=C(O)CCCN1C(=O)CSC1=S`, the growth is 97.7%.

On to `COC(=O)c1c(C)nc(C)c2c1C(=O)C(Br)=C(NCCCCO)C2=O`, for which the growth was 76.9%.

As for `COc1ccc(C(=O)/C=C/Nc2cc(-c3ccccc3)nn2-c2ccccc2)cc1`, the growth is 82%.

As to `Cc1ccc(Nc2oc(-c3ccccc3)nc2[P+](c2ccccc2)(c2ccccc2)c2ccccc2)cc1`, the growth is -28.5% (active).

As to `CNC1=C([N+](=O)[O-])C(c2ccc(OC)cc2)C(C#N)=C(c2ccc[nH]2)O1` (stereo not given), the growth is 100%.

Take `COc1ccc(-c2cn(Cc3ccc4c(Br)cc(Br)c(O)c4n3)nn2)cc1`: the growth is 65.1%.

For the molecule `C#Cc1cccc(Nc2nc(Cl)nc3cc(NC(=O)CCl)ccc23)c1`, the growth was -44.7% (active).

With `Cc1cc2nc(C(Cl)Cl)nc(-c3ccccc3)n2n1`, the growth was 61.7%.

As for `O=C(CSc1nnc(-c2cc(-c3ccc(Cl)cc3)nc3ccccc23)n1-c1ccccc1)Nc1ccc(Cl)cc1`, the growth was 96.5%.

For the molecule `Clc1ccc(C2=Nn3c(nnc3-c3cc(Cl)cc(Cl)c3Cl)SC2)cc1`, the growth was 63.2%.

As for `C=CC(=O)Nc1ccc2ncnc(Nc3cccc(NS(=O)(=O)CCC)c3Cl)c2c1`, the growth was 24.5%.

As for `C#CCOC(=O)C(N)CSSCC(N)C(=O)O` (stereo not given), the growth was 100%.

In the case of `CC(=O)/C(Br)=C/c1ccc(Br)o1`, the growth is 44.8%.

Turning to `CSc1nc(N)c2c(n1)NC(c1ccccc1)C1CCc3ccccc3C1=N2` (stereo not given), the growth was 33.5%.

Regarding `Cn1cc(-c2csc(-c3cn(CCO)c4ccc(F)cc34)n2)c2cccnc21`, the growth was 9.75% (active).

As to `Nc1ncc(-c2ccc3ncnc(N4CCc5cc(F)c(Cl)cc54)c3c2)cn1`, the growth was 8.79% (active).

`C=C(C[n+]1ccccc1)[C@@H]1CC[C@]2(C(=O)OC)CC[C@]3(C)[C@H](CC[C@@H]4[C@@]5(C)CCC(=O)C(C)(C)[C@@H]5CC[C@]43C)[C@@H]12`: the growth was 81.4%.

With `O=C(CSc1nc(-c2ccccc2)cn1-c1ccc(Cl)cc1)c1ccc([N+](=O)[O-])cc1`, the growth was 71.3%.

As to `O=CN1N=C(c2cccc(Nc3ccncc3)c2)CC1c1ccc2c(c1)OCO2` (stereo not given), the growth was 79.1%.

Regarding `CCN(CC)CCOc1ccc(/C(=C(\C)Cc2ccc(OC)cc2)c2ccc(O)cc2)cc1`, the growth was 20.3%.

For the molecule `Cc1nc2cccc(NCc3ccc(C(=O)NO)cc3)c2c(=O)n1-c1ccccc1`, the growth is 17.5%.

As to `COc1ccc(/C=C2/CCc3cc4ccc(OC)cc4[o+]c32)c(O)c1`, the growth was 67.2%.

Take `CCCC1Cc2cc(-n3nc(C)c4c3CC(C)(C)CC4=O)cc(NC3CCC(O)CC3)c2C(=O)N1` (stereo not given): the growth is 46.9%.

Consider `C#Cc1cccc(Nc2ncnc3ccc(-c4cnc(Cl)c(NS(C)(=O)=O)c4)cc23)c1`, for which the growth is -46.8% (active).

`O=C1/C(=C/c2cccc(Br)c2)COc2ccc(O)c(O)c21`: the growth was -14.3% (active).

In the case of `C=C(C)[C@@H]1CC[C@]2(COC(=O)c3cccnc3)CC[C@]3(C)[C@H](CC[C@@H]4[C@@]5(C)CCCN(C(=O)c6cccnc6)C(C)(C)[C@@H]5CC[C@]43C)[C@@H]12`, the growth was 31.3%.

For `C[C@@H]1N=C(c2ccc(Cl)cc2Cl)Nc2nc3ccccn3c2C1=O`, the growth was 64.3%.

As to `CCCC[N+]1(C)CCN=C1Cc1ccccc1` (stereo not given), the growth is 101%.

As for `O=C(OCC(O)(CO)C(=O)NC12CC3CC(CC(C3)C1)C2)c1ccc(Cl)cc1` (stereo not given), the growth is 88.9%.

The next assay relates to BT-549 breast. The description is as above. Particulars: 10 µM unless noted.
Consider `O=C1N/C(=N/N=C(c2ccccc2)c2ccccc2)S/C1=C\c1ccc(Br)cc1`, for which the growth was 97%.

`N#CC1=C(N)Oc2c(ccc3ccccc23)C1c1cc2ccccc2n2nnnc12` (stereo not given): the growth is 16.2%.

Take `O=C(NCCN1CCOCC1)c1cncnc1Nc1ccc2c(ccn2Cc2ccccn2)c1`: the growth was 102%.

In the case of `CN1CCN(Cc2ccc(NC(=O)c3cncc(C#Cc4cnc(N)c5ncccc45)c3)cc2Cl)CC1`, the growth was 105%.

With `CC1(C)CC(=O)C2=C(C1)OC(C(=O)c1ccccc1)C2c1cccc(Oc2ccccc2)c1` (stereo not given), the growth is 40.1%.

Take `Cc1ccc2c(c1)CC(O)CC1C(=O)N(CCO)CC(=O)N21` (stereo not given): the growth is 103%.

Turning to `O=S(=O)(c1ccc(NCSc2nc3ccccc3s2)cc1)c1ccc(NCSc2nc3ccccc3s2)cc1`, the growth was 87.5%.

As to `Cc1ccc(C(F)(F)F)cc1N1CCN(C(=O)[C@H]2C[C@H]2c2ccc(C(F)(F)F)nc2)CC1`, the growth was 88.2%.

As to `CNC(=O)c1cc(Oc2ccc3nc(NC(=O)Nc4ccc(F)cc4F)sc3c2)ccn1`, the growth was 100%.

`CSc1nn2c(-c3cc4cc(Br)ccc4oc3=O)ccnc2c1C#N`: the growth is 105%.

Turning to `CCCCCC(C)(O)C(C(=O)O)c1ccccc1` (stereo not given), the growth was 101%.

Turning to `O=C(O)CCCN1C(=O)CSC1=S`, the growth was 99.8%.

For the molecule `COC(=O)c1c(C)nc(C)c2c1C(=O)C(Br)=C(NCCCCO)C2=O`, the growth was 91.2%.

Turning to `COc1ccc(C(=O)/C=C/Nc2cc(-c3ccccc3)nn2-c2ccccc2)cc1`, the growth was 103%.

On to `Cc1ccc(Nc2oc(-c3ccccc3)nc2[P+](c2ccccc2)(c2ccccc2)c2ccccc2)cc1`, for which the growth was -21.5% (active).

With `CNC1=C([N+](=O)[O-])C(c2ccc(OC)cc2)C(C#N)=C(c2ccc[nH]2)O1` (stereo not given), the growth was 101%.

Take `COc1ccc(-c2cn(Cc3ccc4c(Br)cc(Br)c(O)c4n3)nn2)cc1`: the growth is 111%.

In the case of `C#Cc1cccc(Nc2nc(Cl)nc3cc(NC(=O)CCl)ccc23)c1`, the growth is -89.3% (active).

Take `Cc1cc2nc(C(Cl)Cl)nc(-c3ccccc3)n2n1`: the growth is 86.8%.

As for `O=C(CSc1nnc(-c2cc(-c3ccc(Cl)cc3)nc3ccccc23)n1-c1ccccc1)Nc1ccc(Cl)cc1`, the growth was 110%.

`Clc1ccc(C2=Nn3c(nnc3-c3cc(Cl)cc(Cl)c3Cl)SC2)cc1`: the growth was 31.4%.

`C=CC(=O)Nc1ccc2ncnc(Nc3cccc(NS(=O)(=O)CCC)c3Cl)c2c1`: the growth was 35.7%.

Turning to `C#CCOC(=O)C(N)CSSCC(N)C(=O)O` (stereo not given), the growth is 104%.

In the case of `CC(=O)/C(Br)=C/c1ccc(Br)o1`, the growth was 52.1%.

Turning to `CSc1nc(N)c2c(n1)NC(c1ccccc1)C1CCc3ccccc3C1=N2` (stereo not given), the growth is 73.9%.

Regarding `Cn1cc(-c2csc(-c3cn(CCO)c4ccc(F)cc34)n2)c2cccnc21`, the growth was 52.8%.

`Nc1ncc(-c2ccc3ncnc(N4CCc5cc(F)c(Cl)cc54)c3c2)cn1`: the growth is 33.7%.

In the case of `C=C(C[n+]1ccccc1)[C@@H]1CC[C@]2(C(=O)OC)CC[C@]3(C)[C@H](CC[C@@H]4[C@@]5(C)CCC(=O)C(C)(C)[C@@H]5CC[C@]43C)[C@@H]12`, the growth was 72.8%.

With `O=C(CSc1nc(-c2ccccc2)cn1-c1ccc(Cl)cc1)c1ccc([N+](=O)[O-])cc1`, the growth was 86.8%.

For the molecule `O=CN1N=C(c2cccc(Nc3ccncc3)c2)CC1c1ccc2c(c1)OCO2` (stereo not given), the growth was 106%.

Regarding `CCN(CC)CCOc1ccc(/C(=C(\C)Cc2ccc(OC)cc2)c2ccc(O)cc2)cc1`, the growth is 56.7%.

`Cc1nc2cccc(NCc3ccc(C(=O)NO)cc3)c2c(=O)n1-c1ccccc1`: the growth was 73.4%.

For `COc1ccc(/C=C2/CCc3cc4ccc(OC)cc4[o+]c32)c(O)c1`, the growth was 96.2%.

Consider `CCCC1Cc2cc(-n3nc(C)c4c3CC(C)(C)CC4=O)cc(NC3CCC(O)CC3)c2C(=O)N1` (stereo not given), for which the growth is 68.4%.

`C#Cc1cccc(Nc2ncnc3ccc(-c4cnc(Cl)c(NS(C)(=O)=O)c4)cc23)c1`: the growth is -35.4% (active).

Consider `O=C1/C(=C/c2cccc(Br)c2)COc2ccc(O)c(O)c21`, for which the growth is -19.2% (active).

As to `C=C(C)[C@@H]1CC[C@]2(COC(=O)c3cccnc3)CC[C@]3(C)[C@H](CC[C@@H]4[C@@]5(C)CCCN(C(=O)c6cccnc6)C(C)(C)[C@@H]5CC[C@]43C)[C@@H]12`, the growth was 51.9%.

In the case of `C[C@@H]1N=C(c2ccc(Cl)cc2Cl)Nc2nc3ccccn3c2C1=O`, the growth is 55.6%.

For the molecule `CCCC[N+]1(C)CCN=C1Cc1ccccc1` (stereo not given), the growth is 123%.

Consider `O=C(OCC(O)(CO)C(=O)NC12CC3CC(CC(C3)C1)C2)c1ccc(Cl)cc1` (stereo not given), for which the growth was 102%.

Source of the values: PubChem BioAssay (NCI).
